Assay results taken from PubChem BioAssay (EPA / NIEHS).
Inconclusive results are not listed. Calls of active or inactive are those of the source. The calls were made as follows, unless noted: active = hit-call score of the fitted dose curve at least 0.9, where 1 is the maximum; inactive = score below 0.9.

Assays:
[1] = CCTE_Shafer_MEA_dev_firing_rate_mean: CCTE's Neural Network Formation Assay for Mean Firing Rate, Shafer Lab (AID 2284031)
Summary of the method: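 Rat primary cortical neurons were seeded on multielectrode arrays and treated from plating through day 12, with redosing at each feed. Spontaneous spiking was recorded four times; mean firing rate AUC was fitted downward against DMSO.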

[2] = CCTE_Shafer_MEA_dev_per_burst_spike_percent: CCTE's Neural Network Formation Assay for Percent of Spikes in a Burst, Shafer Lab (AID 2284032)
Summary of the method: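 Rat primary cortical neurons on 16-electrode MEA wells, dosed from plating day 0 for 12 days with renewal on DIV 5 and 9; spikes-in-bursts percentage averaged over bursting electrodes, collapsed as AUC across days 5, 7, 9, 12; loss direction versus DMSO.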

[3] = CCTE_Shafer_MEA_dev_active_electrodes_number: CCTE's Neural Network Formation Assay for Number of Active Electrodes, Shafer Lab (AID 2284040; active = hit-call score of the fitted dose curve at least 0.9, where 1 is the maximum;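 also: potency for loss of active electrodes versus DMSO so lower counts are hits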)
Summary of the method: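 Primary rat cortical neurons on 16-electrode MEA wells, exposed from day 0 through day 12 with compound renewed at DIV 5 and 9 feeds. Active electrodes (mean firing ≥5 spikes/min) counted at DIV 5, 7, 9, 12; trapezoidal AUC across days, loss-of-signal versus DMSO.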

[4] = CCTE_Shafer_MEA_dev_bursting_electrodes_number: CCTE's Neural Network Formation Assay for Number of Bursting Electrodes, Shafer Lab (AID 2284043; active = hit-call score of the fitted dose curve at least 0.9, where 1 is the maximum)
Summary of the method: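 Read-out is the per-well number of electrodes bursting at least once every 2 minutes, recorded on days 5, 7, 9 and 12 and collapsed by trapezoidal area under the curve. Cultures were primary rat cortical neurons on MEA plates, treated continuously from plating.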

[5] = CCTE_Shafer_MEA_dev_per_burst_interspike_interval: CCTE's Neural Network Formation Assay for Burst Interspike Interval, Shafer Lab (AID 2284044);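 also: mean spike spacing inside bursts as AUC over recordings on days 5 7 9 12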
Summary of the method: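 Mean interspike interval within single-electrode bursts, averaged over bursting electrodes, from rat cortical cultures on MEA plates recorded on days 5, 7, 9 and 12. Continuous compound exposure from plating; trapezoidal AUC fitted downward relative to DMSO.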

[6] = CCTE_Shafer_MEA_dev_burst_duration_mean: CCTE's Neural Network Formation Assay for Mean Burst Duration, Shafer Lab (AID 2284045)
Summary of the method: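 Read-out: average first-to-last-spike interval within single-electrode bursts, averaged over bursting electrodes per well, then summarised as area under the curve across days 5, 7, 9 and 12. Developing rat cortical networks were exposed from day 0.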

[7] = CCTE_Shafer_MEA_dev_interburst_interval_mean: CCTE's Neural Network Formation Assay for Mean Interburst Interval, Shafer Lab (AID 2284046);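 also: well-mean interburst interval of bursting electrodes as AUC over four recording days; curve fitted for decrease in interburst interval relative to DMSO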
Summary of the method: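 Developing rat cortical networks on 48-well MEAs receive compound from the day of plating. Burst intervals from each active electrode are averaged per well, and AUC over the recording days is fitted in the negative direction against DMSO.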

[8] = CCTE_Shafer_MEA_dev_inter_network_spike_interval_mean: CCTE's Neural Network Formation Assay for Mean Inter-network Spike Interval, Shafer Lab (AID 2284047)
Summary of the method: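 Rat cortical cultures, 1.5 x 10^5 cells/well on 48-well MEA plates; continuous exposure days 0–12, medium and compound refreshed DIV 5, 9. Mean time between consecutive network-spike peaks; AUC across DIV 5/7/9/12; DMSO baseline, negative fitting direction.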

[9] = CCTE_Shafer_MEA_dev_network_spike_number: CCTE's Neural Network Formation Assay for Number of Network Spikes, Shafer Lab (AID 2284048);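 also: synchronized bursts across electrodes counted on days 5 7 9 12 and integrated as AUC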
Summary of the method: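 Developing networks of primary rat cortical neurons are treated over 12 days starting at plating, with media and compound fully replaced on DIV 5 and 9. Network spike counts from four recording days are integrated as trapezoidal AUC.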

[10] = CCTE_Shafer_MEA_dev_network_spike_peak: CCTE's Neural Network Formation Assay for Mean Number of Electrodes in Network Spike, Shafer Lab (AID 2284049)
Summary of the method: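 Rat cortical primary culture, 1.5 x 10^5 cells/well, 48-well MEA (16 electrodes/well). Dosing day 0 through DIV 12, full media/compound exchange DIV 5, 9. AxIS adaptive spike detection; AUC over days 5/7/9/12; loss-of-signal vs DMSO.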

[11] = CCTE_Shafer_MEA_dev_spike_duration_mean: CCTE's Neural Network Formation Assay for Mean Spike Duration, Shafer Lab (AID 2284051);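 also: mean network spike duration pooled as area under curve over DIV 5 to 12 recordings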
Summary of the method: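 Readout is the average length of network spikes, clustered firing across electrodes, summed over DIV 5, 7, 9 and 12 as area under the curve. Neurons from rat cortex developed networks on MEA plates under continuous 12-day exposure.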

[12] = CCTE_Shafer_MEA_dev_network_spike_duration_std: CCTE's Neural Network Formation Assay for Standard Deviation of Network Spike Duration, Shafer Lab (AID 2284052);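 also: area under curve of spike duration SD across recording days 5 to 12; hits are decreases in network spike duration SD versus DMSO vehicle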
Summary of the method: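 Read-out is the trapezoidal area-under-the-curve across recordings made on days 5, 7, 9 and 12, fitted in the negative direction against DMSO baseline. Neurons were primary rat cortical cells treated from day 0, with treatment renewed at each feed.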

[13] = CCTE_Shafer_MEA_dev_per_network_spike_spike_number_mean: CCTE's Neural Network Formation Assay for Mean Number of Spikes in a Network Spike, Shafer Lab (AID 2284053)
Summary of the method: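 Continuous twelve-day exposure of developing rat cortical networks grown over 16 microelectrodes per well; spontaneous firing is captured at four time points, and the per-network-spike spike number is integrated over development by trapezoidal AUC.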

[14] = CCTE_Shafer_MEA_dev_per_network_spike_spike_percent: CCTE's Neural Network Formation Assay for Percent of Spikes in a Network Spike, Shafer Lab (AID 2284054)
Summary of the method: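 Rat primary cortical cultures, 1.5 x 10^5 cells/well on MEA. Continuous compound exposure d0–12, medium/compound renewed DIV 5, 9. Network-spike spike % (0.05 s peak window), AUC over 4 recordings, DMSO baseline.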

[15] = CCTE_Shafer_MEA_dev_AB: CCTE's Alamar Blue Assay for Cytotoxicity in the Neural Network Formation Assay, Shafer Lab (AID 2284083; active = hit-call score of the fitted dose curve at least 0.9, where 1 is the maximum;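 also: resazurin reduction fluorescence as viability of cultured neurons; twelve days of exposure from plating with re-dosing on DIV 5 and 9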)
Summary of the method: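 Fluorescent resazurin reduction serves as the viability read-out, with DMSO as negative control and baseline. Cells were primary rat cortical neurons grown on MEA plates and dosed from day 0 to day 12, treatment renewed on DIV 5 and 9.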

[16] = CCTE_Shafer_MEA_dev_mutual_information_norm: CCTE's Neural Network Formation Assay for Mutual Information Normalization, Shafer Lab (AID 2284091)
Summary of the method: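 Developing rat cortical networks on 16-electrode MEA wells are treated throughout formation (DIV 0–12). Shared electrode information is recorded four times, converted to area-under-curve, and fitted for decreases against DMSO vehicle.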

[17] = CCTE_Shafer_MEA_dev_correlation_coefficient_mean: CCTE's Neural Network Formation Assay for Mean Correlation Coefficient, Shafer Lab (AID 2284093)
Summary of the method: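 Read-out: well-mean correlation coefficient of spike trains between electrode pairs, collapsed over four recording days as trapezoidal area-under-the-curve. Developing rat cortical neuron networks grown on MEAs received test chemical continuously from plating.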

[18] = UKN2_HCS_IMR90_neural_migration: University of Konstanz (UKN) Leist Lab Neural Crest Cell Migration Assay in human induced IMR90 Pluripotent Stem Cells (UKN2) (AID 2284204); details: actives raise or lower the signal
Summary of the method: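 Migration of human IMR90-derived neural crest cells into a stopper-defined gap is imaged after 24 h chemical treatment. Activity is fitted bidirectionally relative to DMSO.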

[19] = IUF_NPC1b_proliferation_BrdU_72hr: Leibniz Research Institute for Environmental Medicine (IUF) 72-hour Neural Progenitor Cell Bromodeoxyuridine (BrdU) Proliferation Assay (NPC1b) (AID 2284207)
Summary of the method: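 Proliferation of primary human neural progenitor cells: 72 h compound treatment at 37C, 5% CO2, pH 7.2-7.6, in EGF/FGF-containing medium. Readout is BrdU uptake (last 16 h) by chemiluminescent ELISA, normalised to DMSO.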

[20] = IUF_NPC1a_proliferation_area_72hr: Leibniz Research Institute for Environmental Medicine (IUF) 72-hour Neural Progenitor Cell Proliferation Area Assay (NPC1a) (AID 2284208)
Summary of the method: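 Proliferation read as increase in sphere area by phase-contrast imaging over 72 h continuous compound exposure (no renewal) of hNPC spheres grown with EGF/FGF at 37C, 5% CO2. Growth-factor withdrawal served as positive control; DMSO as baseline.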

[21] = IUF_NPC1_viability_72hr: Viability Assessment at 72 hours in the Leibniz Research Institute for Environmental Medicine (IUF) Neural Progenitor Cell Proliferation Assay (NPC1) (AID 2284209)
Summary of the method: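 hNPC spheres, 1/well, EGF+FGF medium, 37C/5% CO2; dosed day 0, 72 h, no re-dosing. Resazurin reduction (alamar blue) fluorescence; DMSO = negative control/baseline; growth-factor-free wells as positive control.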

[22] = CCTE_Mundy_HCI_Cortical_Synap_Neur_Matur_NeuriteSpotCountPerNeuriteLength: CCTE's Synaptogenesis and Neurite Maturation Assay in rat cortical cells for Neurite Spot Count per Neurite Length, Mundy Lab (AID 2284210)
Summary of the method: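 Primary rat cortical neurons, compound exposure DIV 7–12, 288.33 h endpoint. Hoechst, anti-MAP2 and anti-synaptophysin labelling; neurite-associated puncta per neurite length scored by automated imaging relative to DMSO controls.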

[23] = CCTE_Mundy_HCI_Cortical_Synap_Neur_Matur_BPCount: CCTE's Synaptogenesis and Neurite Maturation Assay in rat cortical cells for Branch Point Count, Mundy Lab (AID 2284211)
Summary of the method: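 Rat primary cortical cultures, AraC added DIV 5; chemicals dosed DIV 7 through DIV 12. Fixed cells stained for MAP2, synaptophysin and Hoechst; neurite branch points counted by automated high-content imaging, fitted relative to DMSO.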

[24] = CCTE_Mundy_HCI_Cortical_NOG_NeuriteCount: CCTE's Neurite Outgrowth Assay in rat cortical cells for Neurite Count, Mundy Lab (AID 2284212);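 also: cells fixed about two days after chemical exposure began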
Summary of the method: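 Neurite number per cell from high-content imaging of betaIII-tubulin immunostaining, with Hoechst nuclear counterstain.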

[25] = CCTE_Mundy_HCI_Cortical_NOG_NeuriteLength: CCTE's Neurite Outgrowth Assay in rat cortical cells for Neurite Length, Mundy Lab (AID 2284213)
Summary of the method: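 Neurite length was read by high-content imaging of βIII-tubulin-labelled neurites in rat primary cortical cultures. Activity was fitted relative to DMSO.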

Measured: AC50

CCOP(=O)(Oc1cnc(C(C)(C)C)nc1)OC(C)C (stereo not given)
inactive: [1] | [2] | [4] | [5] | [6] | [7] | [8] | [9] | [10] | [11] | [12] | [13] | [14] | [16] | [17] | [18] | [20] | [21] | [22] | [23] | [24] | [25]
active: [3] 29.2 µM | [15] 11.7 µM | [19] 2.63 µM
